# Laboratory results reported in the supplement of paper PMC8728848.
# The full list was thinned out, with the strongest signals kept by preference.
# B1: OGAN (protein)
# chain: MVQKESQATLEERESELSSNPAASAGASLEPPAAPAPGEDNPAGAGGAAVAGAAGGARRFLCGVVEGFYGRPWVMEQRKELFRRLQKWELNTYLYAPKDDYKHRMFWREMYSVEEAEQLMTLISAAREYEIEFIYAISPGLDITFSNPKEVSTLKRKLDQVSQFGCRSFALLFNDIDHNMCAADKEVFSSFAHAQVSITNEIYQYLGEPETFLFCPTEYCGTFCYPNVSQSPYLRTVGEKLLPGIEVLWTGPKVVSKEIPVESIEEVSKIIKRAPVIWDNIHANDYDQKRLFLGPYKGRSTELIPRLKGVLTNPNCEFEANYVAIHTLATWYKSNMNGVRKDVVMTDSEDSTVSIQIKLENEGSDEDIETDVLYSPQMALKLALTEWLQEFGVPHQY
# How the values were obtained:
# Experiment in all cases: glycan array binding signal (z-score within array); higher = stronger binding
# Details in all cases: glycan notation: IUPAC condensed, linker removed
# [1] = biological target: Fuc(a1-2)Gal(b1-3)[Fuc(a1-4)]GlcNAc(b1-2)Man(a1-3)[Fuc(a1-2)Gal(b1-3)[Fuc(a1-4)]GlcNAc(b1-2)Man(a1-3)]Man(b1-4)GlcNAc(b1-4)GlcNAc
# Procedure, shortened: (§1)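 Arrays were curated from the Consortium for Functional Glycomics database, 3228 in total, and kept only where the protein sequence was available. Binding is expressed as a within-array Z-score. This score was averaged across arrays of the same protein sequence at different concentrations or buffers and across linkers, and negative values can be read as non-binding.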
# [2] = biological target: Fuc(a1-2)Gal(b1-4)GlcNAc(b1-2)Man(a1-3)[Fuc(a1-2)Gal(b1-4)GlcNAc(b1-2)Man(a1-6)]Man(b1-4)GlcNAc(b1-4)[Fuc(a1-6)]GlcNAc
# Procedure, shortened: as §1
# [3] = biological target: Fuc(a1-2)Gal(b1-4)GlcNAc(b1-2)[Fuc(a1-2)Gal(b1-4)GlcNAc(b1-4)]Man(a1-3)[Fuc(a1-2)Gal(b1-4)GlcNAc(b1-2)Man(a1-6)]Man(b1-4)GlcNAc(b1-4)GlcNAc
# Procedure, shortened: as §1
# [4] = biological target: Fuc(a1-2)Gal(b1-4)GlcNAc(b1-3)[Fuc(a1-2)Gal(b1-4)GlcNAc(b1-6)]GalNAc
# Procedure, shortened: as §1
# [5] = biological target: Fuc(a1-2)Gal6S(b1-3)GlcNAc6S
# Procedure, shortened: as §1
# [6] = biological target: Fuc(a1-2)[Gal(a1-3)]Gal(b1-3)GalNAc
# Procedure, shortened: as §1
# [7] = biological target: Fuc(a1-2)[Gal(a1-3)]Gal(b1-4)GlcNAc(b1-3)[Fuc(a1-2)[Gal(a1-3)]Gal(b1-4)GlcNAc(b1-6)]GalNAc
# Procedure, shortened: as §1
# [8] = biological target: Fuc(a1-2)[GalNAc(a1-3)]Gal(b1-3)GalNAc(a1-3)[Fuc(a1-2)]Gal(b1-4)GlcNAc
# Procedure, shortened: as §1
# [9] = biological target: Fuc(a1-2)[GalNAc(a1-3)]Gal(b1-3)GalNAc(b1-3)Gal(a1-4)Gal(b1-4)Glc
# Procedure, shortened: as §1
# [10] = biological target: Fuc(a1-2)[GalNAc(a1-3)]Gal(b1-4)GlcNAc
# Procedure, shortened: as §1
# [11] = biological target: Fuc(a1-2)[GalNAc(a1-3)]Gal(b1-4)GlcNAc(b1-3)Gal(b1-4)GlcNAc(b1-3)Gal(b1-4)GlcNAc
# Procedure, shortened: as §1
# [12] = biological target: Fuc(a1-2)[GalNAc(a1-3)]Gal(b1-4)[Fuc(a1-3)]GlcNAc
# Procedure, shortened: as §1
# [13] = biological target: Fuc(a1-2)[GalNAc(a1-4)]Gal(b1-4)GlcNAc
# Procedure, shortened: as §1
# [14] = biological target: Fuc(a1-3)[Gal(b1-4)]GlcNAc6S
# Procedure, shortened: as §1
# [15] = biological target: Fuc(a1-3)[Gal3S(b1-4)]GlcNAc
# Procedure, shortened: as §1
# [16] = biological target: Fuc(a1-3)[Gal3S(b1-4)]GlcNAc6S
# Procedure, shortened: as §1
# [17] = biological target: Gal(a1-3)Gal(b1-4)GlcNAc(b1-2)Man
# Procedure, shortened: as §1
# [18] = biological target: Gal(a1-3)Gal(b1-4)[Fuc(a1-3)]GlcNAc(b1-2)Man(a1-3)[Gal(a1-3)Gal(b1-4)[Fuc(a1-3)]GlcNAc(b1-2)Man(a1-6)]Man(b1-4)GlcNAc(b1-4)GlcNAc
# Procedure, shortened: as §1
# [19] = biological target: Gal(b1-3)GalNAc(b1-4)Gal(b1-4)Glc
# Procedure, shortened: as §1
# [20] = biological target: Gal(b1-3)GlcNAc(b1-2)Man(a1-3)[Gal(b1-3)GlcNAc(b1-2)Man(a1-6)]Man(b1-4)GlcNAc(b1-4)[Fuc(a1-6)]GlcNAc
# Procedure, shortened: as §1
# [21] = biological target: Gal(b1-3)GlcNAc(b1-3)Gal(b1-4)GlcNAc(b1-2)[Gal(b1-3)GlcNAc(b1-3)Gal(b1-4)GlcNAc(b1-6)]Man(a1-6)[Gal(b1-3)GlcNAc(b1-3)Gal(b1-4)GlcNAc(b1-2)Man(a1-3)]Man(b1-4)GlcNAc(b1-4)[Fuc(a1-6)]GlcNAc
# Procedure, shortened: as §1
# [22] = biological target: Gal(b1-3)[Fuc(a1-4)]GlcNAc(b1-2)Man
# Procedure, shortened: as §1
# [23] = biological target: Gal(b1-4)GlcNAc(b1-2)Man(a1-3)[Gal(b1-4)GlcNAc(b1-2)Man(a1-6)][Gal(b1-4)GlcNAc(b1-4)]Man(b1-4)GlcNAc(b1-4)[Fuc(a1-6)]GlcNAc
# Procedure, shortened: as §1
# [24] = biological target: Gal(b1-4)GlcNAc(b1-3)Gal(b1-4)GlcNAc(b1-2)[Gal(b1-4)GlcNAc(b1-3)Gal(b1-4)GlcNAc(b1-6)]Man(a1-6)[Gal(b1-4)GlcNAc(b1-3)Gal(b1-4)GlcNAc(b1-2)Man(a1-3)]Man(b1-4)GlcNAc(b1-4)[Fuc(a1-6)]GlcNAc
# Procedure, shortened: as §1
# [25] = biological target: Gal(b1-4)GlcNAc(b1-3)Gal(b1-4)GlcNAc(b1-3)Gal(b1-4)GlcNAc(b1-2)[Gal(b1-4)GlcNAc(b1-3)Gal(b1-4)GlcNAc(b1-3)Gal(b1-4)GlcNAc(b1-6)]Man(a1-6)[Gal(b1-4)GlcNAc(b1-3)Gal(b1-4)GlcNAc(b1-3)Gal(b1-4)GlcNAc(b1-2)Man(a1-3)]Man(b1-4)GlcNAc(b1-4)[Fuc(a1-6)]GlcNAc
# Procedure, shortened: as §1
# [26] = biological target: Gal(b1-4)GlcNAc(b1-3)Gal(b1-4)GlcNAc(b1-3)Gal(b1-4)GlcNAc(b1-3)Gal(b1-4)GlcNAc(b1-3)Gal(b1-4)GlcNAc(b1-2)Man(a1-3)[Gal(b1-4)GlcNAc(b1-3)Gal(b1-4)GlcNAc(b1-3)Gal(b1-4)GlcNAc(b1-3)Gal(b1-4)GlcNAc(b1-3)Gal(b1-4)GlcNAc(b1-2)Man(a1-6)]Man(b1-4)GlcNAc(b1-4)[Fuc(a1-6)]GlcNAc
# Procedure, shortened: as §1
# [27] = biological target: Gal(b1-4)GlcNAc(b1-3)[GlcNAc(b1-6)]Gal(b1-4)GlcNAc
# Procedure, shortened: as §1
# [28] = biological target: Gal(b1-4)GlcNAc(b1-6)GalNAc
# Procedure, shortened: as §1
# [29] = biological target: Gal3S(b1-4)GlcNAc
# Procedure, shortened: as §1
# [30] = biological target: Gal3S6S(b1-4)GlcNAc
# Procedure, shortened: as §1
binder,measurement,setting,value
B1,glycan array binding signal (z-score),[1],0.055
same,glycan array binding signal (z-score),[2],-0.047
same,glycan array binding signal (z-score),[3],-0.036
same,glycan array binding signal (z-score),[4],-0.036
same,glycan array binding signal (z-score),[5],0.263
same,glycan array binding signal (z-score),[6],0.104
same,glycan array binding signal (z-score),[7],0.056
same,glycan array binding signal (z-score),[8],23.3
same,glycan array binding signal (z-score),[9],7.17
same,glycan array binding signal (z-score),[10],-0.083
same,glycan array binding signal (z-score),[11],-0.044
same,glycan array binding signal (z-score),[12],-0.028
same,glycan array binding signal (z-score),[13],-0.033
same,glycan array binding signal (z-score),[14],-0.052
same,glycan array binding signal (z-score),[15],0.055
same,glycan array binding signal (z-score),[16],-0.076
same,glycan array binding signal (z-score),[17],-0.037
same,glycan array binding signal (z-score),[18],-0.048
same,glycan array binding signal (z-score),[19],-0.029
same,glycan array binding signal (z-score),[20],-0.064
same,glycan array binding signal (z-score),[21],0.166
same,glycan array binding signal (z-score),[22],-0.036
same,glycan array binding signal (z-score),[23],-0.086
same,glycan array binding signal (z-score),[24],-0.01
same,glycan array binding signal (z-score),[25],-0.03
same,glycan array binding signal (z-score),[26],-0.001
same,glycan array binding signal (z-score),[27],-0.059
same,glycan array binding signal (z-score),[28],-0.053
same,glycan array binding signal (z-score),[29],-0.067
same,glycan array binding signal (z-score),[30],-0.035
